# The supplement of paper PMC4166925
# ± gives the standard deviation of the averaged measurements. In all, about 33,000 sequences were measured (“E-score (dimensionless, -0.5 to 0.5)”: median about -0.049, highest 2% from about 0.37 on). Only a selection was taken, and the highest values are over-represented in it overall.
# Test system: T1, PmTbr T-box DNA-binding domain (GST fusion)
# T1 sequence: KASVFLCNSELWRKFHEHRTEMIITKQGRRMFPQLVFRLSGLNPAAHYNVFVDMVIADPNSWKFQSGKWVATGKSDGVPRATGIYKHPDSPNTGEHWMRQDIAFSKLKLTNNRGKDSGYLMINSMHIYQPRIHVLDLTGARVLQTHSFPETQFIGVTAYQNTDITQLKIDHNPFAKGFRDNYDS
# Assay: PBM E-score of 8-mer (E-score (dimensionless, -0.5 to 0.5)); Tbr is Tbrain of the sea star Patiria miniata (Pm) or the sea urchin Strongylocentrotus purpuratus (Sp); higher = stronger binding preference
# Conditions: the construct has about 5 more residues each side
# Procedure: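 Universal protein-binding microarray (Agilent AMADID 016060, 60-bp probes with a 35-bp variable region) incubated with 200 nM GST-fused Patiria miniata Tbr T-box DNA-binding domain (residues 272-466) in PBS pH 7.5. Scored for every ungapped 8-mer (given with its reverse complement) by the Universal PBM Analysis Suite as E-score (modified Wilcoxon-Mann-Whitney enrichment, range -0.5 to 0.5; >0.45 counts as bound) and Z-score of median probe intensity. Two replicate arrays (datasets 1 and 2).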
row,Sequence,PBM E-score of 8-mer
1,TGAGAGAA,0.0636 ± 0.079
2,CACCTTTC,0.411 ± 0.034
3,CCTCACAA,0.155 ± 0.016
4,CTGTGTGC,-0.0563 ± 0.038
5,CCTCGATC,0.0184 ± 0.014
6,ACACCTAA,0.463 ± 0.0018
7,CCCACCAC,-0.0276 ± 0.048
8,CAGTGCGG,-0.0389 ± 0.1
9,GTTGCTCA,0.0245 ± 0.051
10,CGACTTCC,-0.183 ± 0.002
11,GCCATTAC,-0.169 ± 0.06
12,CTCCTCAA,-0.204 ± 0.024
13,CTGGTGAC,0.221 ± 0.045
14,ACACTCCT,0.228 ± 0.019
15,CACACATG,0.352 ± 0.0023
16,CAGGCTTA,-0.197 ± 0.047
17,GTGCGAAC,0.4794 ± 0.0017
18,CGACTTGC,0.161 ± 0.025
19,AGGTTCTC,0.0874 ± 0.028
20,GAGTGTAC,-0.079 ± 0.061
21,AAGGCCAT,-0.225 ± 0.0052
22,CTGCTCAA,-0.0839 ± 0.036

row,Sequence,PBM E-score of 8-mer
1,GACACTCC,0.336 ± 0.029
2,TAAGTGGA,-0.141 ± 0.0053
3,GTGAAACA,0.188 ± 0.036
4,ATGTTAAC,0.161 ± 0.015
5,GAATCATA,0.0757 ± 0.097
6,GGTGAGAC,0.3824 ± 0.0024
7,AATGTCAA,0.0345 ± 0.052
8,ACTGTGAA,0.378 ± 0.0086
9,GTAGGTGA,0.397 ± 0.02
10,CTCAGAGA,-0.262 ± 0.012
11,CTCGCACA,0.375 ± 0.0071
12,GTCGCCAA,0.288 ± 0.038
13,CTTGACCC,-0.326 ± 0.035
14,ACTGCGAC,0.0881 ± 0.0041
15,ATGGCGGA,-0.225 ± 0.027
16,GAGCTTCA,-0.137 ± 0.0098
17,ATGTTTCA,-0.174 ± 0.074
18,CACCTCAC,0.4504 ± 0.0025
19,ACACTTTC,0.408 ± 0.0072
20,GAGGTGGA,0.0566 ± 0.0027
21,AGCCTCCT,-0.194 ± 0.057
22,AAAAGGTC,-0.0764 ± 0.033

row,Sequence,PBM E-score of 8-mer
1,ACCTCACG,0.269 ± 0.038
2,ATGGAGGA,-0.217 ± 0.015
3,GTCACAGA,0.0466 ± 0.051
4,AAGGTTTC,0.0322 ± 0.0076
5,CACTTAAA,0.158 ± 0.01
6,ATGCGACA,0.3323 ± 0.0011
7,CACTTCCC,0.3321 ± 0.00048
8,TAACAAGA,0.0263 ± 0.085
9,CACTTGCA,0.349 ± 0.0093
10,GCCAGTCA,0.0625 ± 0.0016
11,GGTTAACA,0.255 ± 0.026
12,ATGTGAGG,0.215 ± 0.026
13,CACACCGG,0.135 ± 0.057
14,AAGGGATT,-0.212 ± 0.11
15,AGACCTAC,-0.292 ± 0.035
16,CTACCAGA,-0.1381 ± 0.0011
17,AATCACCT,0.311 ± 0.017
18,TGCGTTAA,0.109 ± 0.017
19,CGACACGA,0.183 ± 0.071
20,CGGGCAAG,-0.0794 ± 0.036
21,AACACTAG,0.275 ± 0.056
22,AGACCCCT,-0.245 ± 0.086

row,Sequence,PBM E-score of 8-mer
1,TAGGGTAA,-0.0929 ± 0.022
2,ACTAGACC,-0.3241 ± 0.0027
3,CGCCTGAG,0.0681 ± 0.047
4,GGTGTGAC,0.4864 ± 0.0033
5,ATGTGTTG,0.398 ± 0.008
6,ATGTTGGA,-0.0683 ± 0.0083
7,AGGCGAGA,0.401 ± 0.011
8,CGGTGCGA,0.35 ± 0.017
9,AAATGTGT,0.432 ± 0.011
10,ACAATCTA,-0.0816 ± 0.0069
11,GTGTCACA,0.445 ± 0.0066
12,GACACATC,0.372 ± 0.0069
13,GATGTGAC,0.308 ± 0.017
14,GTCAACAC,0.427 ± 0.012
15,CTTCTATA,-0.287 ± 0.067
16,AAGGTGCC,0.405 ± 0.0071
17,CTAGATTC,0.139 ± 0.039
18,CCACGTTA,0.131 ± 0.0074
19,ATCCTTCA,-0.143 ± 0.044
20,AGGCCTGG,-0.293 ± 0.041
21,AACACCCG,0.428 ± 0.0098
